# In PubChem BioAssay:
# For some assays here: Potency and affinity values are given separately. The source made the active and inactive calls.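 Rule for the calls, unless noted: active = fluorescence ratio normalized to control raised more than 50% in primary screen plus both repeat runs; inactive = the rest.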
# Assays:
# [1] = test system: TRPC4 beta (transient receptor potential cation channel C4), mouse; assay: activators of mouse TRPC4 channel, confirmation, cell-based, Fluo4 calcium, HEK293 TRPC4beta/mu-opioid, duplicates, 10 µM (AID 2426); details: Fluo4 calcium fluorescence, at 10 µM; hits give high values;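 for activation: percent rise of integrated ratio over buffer wells lacking compound which define 0%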
# [2] = test system: transient receptor potential cation channel C4 beta (TRPC4), mouse; assay: activators of mouse TRPC4 channel, confirmation, cell-based, second round, Fluo4, HEK293 TRPC4beta/mu-opioid, 1 µM (AID 2461;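 active = primary screen active and over 50% activation in each of two duplicate runs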); details: Fluo4 calcium fluorescence, at 1 µM; hits give high values
# [3] = test system: TRPC4 (transient receptor potential cation channel C4 beta), mouse; assay: positive allosteric modulators of mouse TRPC4, confirmation, cell-based, second round, Fluo-4, HEK293 TRPC4beta/mu-opioid, 1 µM (AID 2554;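 active = primary screen hit whose fluorescence ratio, in both repeats, exceeds the weak agonist control mean by 3 SD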); details: DAMGO EC20, Fluo-4 calcium flux, at 1 µM; hits give high values
# [4] = test system: TRPC4 beta (transient receptor potential cation channel C4), mouse; assay: positive allosteric modulators of mouse TRPC4, confirmation, cell-based, Fluo-4, HEK293 TRPC4beta/mu-opioid (AID 2555;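 active = primary screen hit whose calcium fluorescence ratio, in both repeats, exceeds the weak agonist control mean by 3 SD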); details: DAMGO EC20, Fluo-4 calcium flux, at 10 µM; hits give high values
# [5] = molecular target: Short transient receptor potential channel 4 (Mus musculus) (UniProt Q9QUQ5); assay: inhibitors of mouse TRPC4 channel, confirmation, cell-based, Fluo4, HEK293 TRPC4beta/mu-opioid (AID 2636;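 active = calcium signal cut by more than 3 SD below the full-agonist control yet still positive, in both repeats and the earlier primary screen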); details: DAMGO, Fluo4 calcium flux, at 10 µM; hits give high values
# [6] = molecular target: Short transient receptor potential channel 4 (Mus musculus) (UniProt Q9QUQ5); assay: inhibitors of mouse TRPC4 channel, confirmation, cell-based, second round, Fluo4, HEK293 TRPC4beta/mu-opioid, 1 µM (AID 2637;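 active = calcium signal ratio cut to more than 3 SD under the fully stimulated control mean yet still positive, in both repeats and the primary screen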;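 for inhibition: percent of integrated ratio relative to wells lacking test compound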); details: Fluo4 calcium flux, DAMGO, at 1 µM; hits give high values
# [7] = molecular target: Short transient receptor potential channel 4 (Mus musculus) (UniProt Q9QUQ5); assay: mouse TRPC4 channel activators, dose response, cell-based, HEK293 TRPC4/mu-opioid, Fluo-4 calcium (AID 434937;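 active = primary screen activator hit with a dose response curve and TRPC4 channel activation at any tested dose; inactive = no activation, no dose response, or not a primary hit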)
# [8] = molecular target: Short transient receptor potential channel 4 (Mus musculus) (UniProt Q9QUQ5); assay: TRPC4 positive allosteric modulators, dose response, cell-based, HEK293 TRPC4/mu-opioid, Fluo-4 calcium, EC20 DAMGO (AID 434941;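 active = earlier screen potentiator hit that boosts the TRPC4 ion channel at some dose, with a dose response; inactive = no potentiation, no dose response, or not a prior hit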;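 note: calcium entry triggered by an EC20 dose of DAMGO at the co-expressed mu-opioid receptor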)
# [9] = molecular target: Short transient receptor potential channel 6 (Mus musculus) (UniProt Q61143); assay: inhibition of mouse TRPC6 channel, confirmation, selectivity assay for TRPC4 inhibitor project, cell-based, HEK293, membrane potential dye, duplicate (AID 434948;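 active = active in primary screen and both duplicates, each dropping signal beyond three positive-control SD with fluorescence still positive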); details: HEK293 TRPC6, membrane potential dye fluorescence, at 10 µM, stimulated with maximal-effect acetylcholine; hits give high values
# [10] = molecular target: Short transient receptor potential channel 6 (Mus musculus) (UniProt Q61143); assay: activation of mouse TRPC6 channel, confirmation, selectivity assay for TRPC4 activator project, cell-based, HEK293, membrane potential dye, duplicate (AID 434950;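 active = membrane potential signal rise above negative control mean plus 3 SD in both duplicates, also active in the earlier TRPC4 screen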); details: HEK293 TRPC6, membrane potential fluorescence, at 10 µM; hits give high values
# [11] = molecular target: Short transient receptor potential channel 6 (Mus musculus) (UniProt Q61143); assay: TRPC6 potentiation by TRPC4 potentiator hits, confirmation, selectivity assay for TRPC4 potentiator project, HEK293 cells, membrane potential dye, duplicate (AID 434952;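 active = compound raising the membrane signal above positive-control mean plus 3 SD in both repeats, and a primary screen hit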); details: HEK293 TRPC6, membrane potential dye fluorescence, at 10 µM, maximal acetylcholine added after compound; hits give high values
# [12] = molecular target: Short transient receptor potential channel 4 (Mus musculus) (UniProt Q9QUQ5); assay: calcium flux activators in TRPC4/5HT1a cells, counter-screen for TRPC4 activator project, cell-based, second counter screen, HEK293 TRPC4/5HT1a, Fluo-4 (AID 434977;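 active = calcium signal rise above buffer-control mean plus 5 SD in both duplicates, and also a hit in the primary screen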); details: Fluo-4 calcium flux, at 10 µM; hits give high values
# [13] = calcium flux inhibitors in TRPC4/5HT1a cells, confirmation, counter-screen for TRPC4 inhibitor project, cell-based, second counter screen, HEK293 TRPC4/5HT1a, Fluo-4 (AID 434978;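 active = primary screen active whose calcium signal fell more than 3 SD beyond the full-serotonin control mean in both duplicate plates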;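 for outcome: serotonin given first at submaximal then at maximal dose after compound preincubation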); details: Fluo-4 calcium flux, at 10 µM, serotonin added to trigger calcium flux; hits give high values
# [14] = test system: TRPC4 (mouse), co-expressed with 5HT1a in HEK293; assay: calcium flux potentiators in TRPC4/5HT1a cells, confirmation, counter-screen for TRPC4 potentiator project, cell-based, second counter screen, HEK293 TRPC4/5HT1a, Fluo-4 (AID 434979;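 active = signal rise over 3 SD above mean of control wells given weak agonist, in both repeats and first screen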); details: Fluo-4 calcium flux, at 10 µM, serotonin added at its EC20 dose; hits give high values
# [15] = calcium flux activation in mu-opioid HEK293 cells, confirmation, counter-screen for TRPC4 activator project, cell-based, HEK293 mu-opioid receptor line (AID 449723;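 active = hit in primary screen, with calcium signal over 5 SD above buffer well mean in both duplicates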;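 note: counter screen cells carry the mu-opioid receptor alone and lack TRPC4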); details: Fluo-4 calcium fluorescence, at 10 µM; hits give high values
# [16] = calcium flux enhancement in mu-opioid HEK293 cells, confirmation, counter-screen for TRPC4 allosteric potentiator project, cell-based, HEK293 mu-opioid receptor line (AID 449724;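 active = calcium signal rise more than 3 SD above the low-dose agonist control mean, in both duplicate plates and the primary screen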); details: Fluo-4 calcium flux, at 10 µM, compound added before EC20 DAMGO stimulus; hits give high values
# [17] = thallium flux activation in parental CHO cells, counter-screen for KCNQ1 potentiator project (AID 493006;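 active = duplicate-averaged activation above buffer control mean plus 5 SD of those controls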); details: parental CHO-K1 cells, FluxOR thallium flux, at 10 µM; hits give high values
# [18] = molecular target: Potassium voltage-gated channel subfamily KQT member 1 (Homo sapiens) (UniProt P51787); assay: KCNQ1 potassium channel potentiators, confirmation, FluxOR thallium flux, CHO cells, duplicates (AID 493007;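 active = potentiation averaged over duplicate wells exceeding buffer-only control mean by more than 3 SD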;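 note: cells depolarized by a potassium plus thallium sulfate stimulus after compound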); details: KCNQ1 cell line, FluxOR thallium flux fluorescence, at 10 µM; hits give high values, % of reference activator effect, buffer zero
# [19] = molecular target: Potassium voltage-gated channel subfamily KQT member 2 (Rattus norvegicus) (UniProt O88943); assay: rat KCNQ2 channel potentiation, selectivity assay for KCNQ1 potentiator project, KCNQ2-CHO-K1 cells (AID 493009;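 active = mean duplicate potentiation above the buffer control mean plus 5 SD of buffer wells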;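 note: assay conditions were tuned for KCNQ1 rather than KCNQ2 modulators; signal is max minus min fluorescence divided by baseline after thallium stimulus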); details: FluxOR thallium flux fluorescence, at 10 µM; hits give high values, scaled: buffer 0, activator control 100
# [20] = molecular target: Potassium voltage-gated channel subfamily KQT member 1 (Homo sapiens) (UniProt P51787); assay: KCNQ1 channel current potentiators, confirmation, orthogonal assay for KCNQ1 potentiator project, IonWorks patch clamp, KCNQ1-CHO cells (AID 493184;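 active = current rise at least 3 SD above the untreated control mean in each of two repeat wells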); details: automated patch clamp current, at 10 µM; hits give high values
# Sequence of Short transient receptor potential channel 6 (Mus musculus) (Q61143 whole entry, looked up): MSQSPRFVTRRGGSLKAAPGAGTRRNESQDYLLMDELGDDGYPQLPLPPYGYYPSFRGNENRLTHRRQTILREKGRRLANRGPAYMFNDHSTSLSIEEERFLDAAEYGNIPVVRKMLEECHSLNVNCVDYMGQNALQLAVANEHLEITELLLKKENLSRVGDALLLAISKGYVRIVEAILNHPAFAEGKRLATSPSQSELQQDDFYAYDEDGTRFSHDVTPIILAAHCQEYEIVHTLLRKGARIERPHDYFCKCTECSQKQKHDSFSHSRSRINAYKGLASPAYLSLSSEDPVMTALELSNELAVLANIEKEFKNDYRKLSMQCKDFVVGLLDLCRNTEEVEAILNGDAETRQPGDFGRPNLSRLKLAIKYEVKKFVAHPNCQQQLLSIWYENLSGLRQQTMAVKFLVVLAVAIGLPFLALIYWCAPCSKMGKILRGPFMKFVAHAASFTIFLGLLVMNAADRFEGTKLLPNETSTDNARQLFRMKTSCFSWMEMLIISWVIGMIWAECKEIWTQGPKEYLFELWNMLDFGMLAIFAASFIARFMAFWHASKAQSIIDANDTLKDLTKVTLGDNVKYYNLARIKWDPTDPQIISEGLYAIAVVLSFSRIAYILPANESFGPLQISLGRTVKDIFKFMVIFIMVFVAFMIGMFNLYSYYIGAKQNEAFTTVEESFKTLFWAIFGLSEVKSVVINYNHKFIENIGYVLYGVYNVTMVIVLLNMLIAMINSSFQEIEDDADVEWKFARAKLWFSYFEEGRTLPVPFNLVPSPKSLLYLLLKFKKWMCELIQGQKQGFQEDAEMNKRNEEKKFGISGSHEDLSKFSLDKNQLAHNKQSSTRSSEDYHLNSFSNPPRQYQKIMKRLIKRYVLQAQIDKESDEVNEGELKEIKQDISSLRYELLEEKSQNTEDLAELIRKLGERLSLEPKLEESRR
# Sequence of Short transient receptor potential channel 4 (Mus musculus) (Q9QUQ5 whole entry, looked up): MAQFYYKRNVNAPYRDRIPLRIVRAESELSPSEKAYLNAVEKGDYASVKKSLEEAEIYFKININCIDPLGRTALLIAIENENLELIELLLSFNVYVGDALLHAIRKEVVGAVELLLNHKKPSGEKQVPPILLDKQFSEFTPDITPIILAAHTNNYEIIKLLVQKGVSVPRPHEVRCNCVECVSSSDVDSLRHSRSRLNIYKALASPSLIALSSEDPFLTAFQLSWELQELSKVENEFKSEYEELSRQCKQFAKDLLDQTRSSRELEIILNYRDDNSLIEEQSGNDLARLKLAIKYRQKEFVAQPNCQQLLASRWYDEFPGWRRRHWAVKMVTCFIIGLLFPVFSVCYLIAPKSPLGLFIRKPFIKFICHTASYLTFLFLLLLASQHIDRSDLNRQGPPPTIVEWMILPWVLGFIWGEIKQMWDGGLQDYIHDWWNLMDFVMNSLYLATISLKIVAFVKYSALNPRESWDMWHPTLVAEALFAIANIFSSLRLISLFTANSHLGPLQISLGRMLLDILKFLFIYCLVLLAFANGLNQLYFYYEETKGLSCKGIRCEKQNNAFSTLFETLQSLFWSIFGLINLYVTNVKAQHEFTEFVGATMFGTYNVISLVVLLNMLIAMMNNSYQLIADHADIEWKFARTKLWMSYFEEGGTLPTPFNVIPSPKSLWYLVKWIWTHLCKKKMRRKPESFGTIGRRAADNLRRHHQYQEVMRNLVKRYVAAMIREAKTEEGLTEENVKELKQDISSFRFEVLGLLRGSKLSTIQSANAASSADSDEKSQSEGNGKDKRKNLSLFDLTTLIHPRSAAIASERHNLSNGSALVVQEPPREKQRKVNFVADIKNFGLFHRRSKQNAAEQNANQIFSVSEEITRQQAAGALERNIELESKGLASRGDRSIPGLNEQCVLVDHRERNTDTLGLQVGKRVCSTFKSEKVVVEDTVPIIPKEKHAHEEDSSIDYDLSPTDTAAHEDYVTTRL
# Sequence of Potassium voltage-gated channel subfamily KQT member 1 (Homo sapiens) (P51787 whole entry, looked up): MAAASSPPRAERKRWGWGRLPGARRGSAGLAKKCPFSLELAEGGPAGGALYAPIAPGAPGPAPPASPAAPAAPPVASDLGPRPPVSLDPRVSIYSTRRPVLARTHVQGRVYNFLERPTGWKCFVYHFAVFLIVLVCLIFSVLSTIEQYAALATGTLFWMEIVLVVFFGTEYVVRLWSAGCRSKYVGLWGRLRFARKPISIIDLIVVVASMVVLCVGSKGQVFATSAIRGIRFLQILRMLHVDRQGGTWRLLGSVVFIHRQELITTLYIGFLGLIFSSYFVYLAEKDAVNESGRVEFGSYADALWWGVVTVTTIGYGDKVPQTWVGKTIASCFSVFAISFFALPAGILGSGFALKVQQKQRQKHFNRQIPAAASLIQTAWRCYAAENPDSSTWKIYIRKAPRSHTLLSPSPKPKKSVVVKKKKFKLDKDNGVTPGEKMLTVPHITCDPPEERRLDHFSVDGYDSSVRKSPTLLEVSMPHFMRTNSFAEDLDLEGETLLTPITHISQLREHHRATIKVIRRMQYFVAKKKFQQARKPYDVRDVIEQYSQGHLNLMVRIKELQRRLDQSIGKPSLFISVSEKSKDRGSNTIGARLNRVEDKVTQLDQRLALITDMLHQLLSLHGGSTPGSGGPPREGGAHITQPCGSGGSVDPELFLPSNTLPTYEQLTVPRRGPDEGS
# Sequence of Potassium voltage-gated channel subfamily KQT member 2 (Rattus norvegicus) (O88943 whole entry, looked up): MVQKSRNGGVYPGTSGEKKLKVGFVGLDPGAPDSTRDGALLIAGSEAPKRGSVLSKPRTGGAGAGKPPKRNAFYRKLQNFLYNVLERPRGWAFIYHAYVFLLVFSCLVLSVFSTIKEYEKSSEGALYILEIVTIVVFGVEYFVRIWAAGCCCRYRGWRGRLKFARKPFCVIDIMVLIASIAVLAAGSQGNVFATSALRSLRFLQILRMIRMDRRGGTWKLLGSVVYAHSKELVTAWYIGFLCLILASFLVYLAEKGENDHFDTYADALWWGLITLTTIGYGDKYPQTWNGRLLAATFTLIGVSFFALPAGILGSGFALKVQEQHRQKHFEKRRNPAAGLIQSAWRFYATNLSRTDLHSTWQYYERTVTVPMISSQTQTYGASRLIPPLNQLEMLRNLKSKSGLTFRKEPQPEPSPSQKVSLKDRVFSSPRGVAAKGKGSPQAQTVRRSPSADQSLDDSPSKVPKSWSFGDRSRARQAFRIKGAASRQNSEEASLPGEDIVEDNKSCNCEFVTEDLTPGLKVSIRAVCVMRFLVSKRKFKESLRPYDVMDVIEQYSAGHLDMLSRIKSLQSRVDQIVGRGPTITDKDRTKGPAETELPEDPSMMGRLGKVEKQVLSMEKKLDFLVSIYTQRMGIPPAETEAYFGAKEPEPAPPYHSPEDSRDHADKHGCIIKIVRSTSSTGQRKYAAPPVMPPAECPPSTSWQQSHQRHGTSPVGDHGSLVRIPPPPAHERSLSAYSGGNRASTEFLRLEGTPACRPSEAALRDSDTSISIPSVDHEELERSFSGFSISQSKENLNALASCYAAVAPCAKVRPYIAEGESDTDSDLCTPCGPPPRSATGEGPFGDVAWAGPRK
structure (smiles),measurement,setting,value
CCn1c2ccccc2c2cc(/C=N/NC(=O)c3cc(O)cc(O)c3)ccc21,outcome,[1],inactive
same,outcome,[2],inactive
same,outcome,[3],inactive
same,outcome,[4],inactive
same,inhibition,[5],78% (active)
same,inhibition,[6],43% (active)
same,outcome,[7],inactive
same,outcome,[8],inactive
same,outcome,[9],inactive
same,outcome,[10],inactive
same,outcome,[11],inactive
same,outcome,[12],inactive
same,inhibition,[13],43% (active)
same,outcome,[14],inactive
same,outcome,[15],inactive
same,outcome,[16],inactive
CCOC(=O)c1cc(C#N)c(N2CCCCC2)nc1-c1ccccc1,outcome,[1],inactive
same,outcome,[2],inactive
same,outcome,[3],inactive
same,outcome,[4],inactive
same,inhibition,[5],93% (active)
same,outcome,[6],inactive
same,outcome,[7],inactive
same,outcome,[8],inactive
same,outcome,[9],inactive
same,outcome,[10],inactive
same,outcome,[11],inactive
same,outcome,[12],inactive
same,outcome,[13],inactive
same,outcome,[14],inactive
same,outcome,[15],inactive
same,outcome,[16],inactive
CN1CCN(Cc2cn[nH]c2-c2ccc(F)cc2F)[C@@H](c2ccccc2)C1,outcome,[1],inactive
same,outcome,[2],inactive
same,outcome,[3],inactive
same,outcome,[4],inactive
same,outcome,[5],inactive
same,outcome,[6],inactive
same,outcome,[7],inactive
same,outcome,[8],inactive
same,outcome,[9],inactive
same,outcome,[10],inactive
same,outcome,[11],inactive
same,outcome,[12],inactive
same,outcome,[13],inactive
same,outcome,[14],inactive
same,outcome,[15],inactive
same,outcome,[16],inactive
CNC(=S)N1CCN(C(c2ccccc2)c2ccccc2)CC1,activation,[1],223% (active)
same,outcome,[2],inactive
same,outcome,[3],inactive
same,outcome,[4],inactive
same,inhibition,[5],93% (active)
same,outcome,[6],inactive
same,outcome,[7],inactive
same,outcome,[8],inactive
same,outcome,[9],inactive
same,outcome,[10],inactive
same,outcome,[11],inactive
same,outcome,[12],inactive
same,outcome,[13],inactive
same,outcome,[14],inactive
same,outcome,[15],inactive
same,outcome,[16],inactive
CC(OCC(O)CN(C)CCOc1ccccc1)c1ccc(Cl)cc1 (stereo unspecified),outcome,[1],inactive
same,outcome,[2],inactive
same,outcome,[3],inactive
same,outcome,[4],inactive
same,inhibition,[5],94% (active)
same,inhibition,[6],44% (active)
same,outcome,[7],inactive
same,outcome,[8],inactive
same,outcome,[9],inactive
same,outcome,[10],inactive
same,outcome,[11],inactive
same,outcome,[12],inactive
same,inhibition,[13],22.2% (active)
same,outcome,[14],inactive
same,outcome,[15],inactive
same,outcome,[16],inactive
Cc1cccc(Cn2c(C(C)(C)C)cc3cccnc32)c1,outcome,[1],inactive
same,outcome,[2],inactive
same,outcome,[3],inactive
same,outcome,[4],inactive
same,inhibition,[5],95% (active)
same,inhibition,[6],72% (active)
same,outcome,[7],inactive
same,outcome,[8],inactive
same,inhibition,[9],59.5% (active)
same,outcome,[10],inactive
same,outcome,[11],inactive
same,outcome,[12],inactive
same,inhibition,[13],19.4% (active)
same,outcome,[14],inactive
same,outcome,[15],inactive
same,outcome,[16],inactive
C=CCSc1nc2c(c(=O)[nH]c(=O)n2C)n1C/C=C(/C)Cl,outcome,[1],inactive
same,outcome,[2],inactive
same,outcome,[3],inactive
same,outcome,[4],inactive
same,inhibition,[5],85% (active)
same,inhibition,[6],57% (active)
same,outcome,[7],inactive
same,outcome,[8],inactive
same,outcome,[9],inactive
same,outcome,[10],inactive
same,outcome,[11],inactive
same,outcome,[12],inactive
same,inhibition,[13],32.5% (active)
same,outcome,[14],inactive
same,outcome,[15],inactive
same,outcome,[16],inactive
same,outcome,[17],inactive
same,outcome,[18],inactive
same,outcome,[19],inactive
same,outcome,[20],inactive
